According to PubChem BioAssay (NCI):
Several values for one entry are separate records, joined by “and”; a condition that tells them apart may be missing. Equal entries are not always repeated. About 79,000 compounds went through this panel and 15% of them were active in at least one assay; those are over-represented in the sample as a whole. Where a structure was tested more than once in an assay, its records may differ in their call. Activity calls are given as the source filed them. Cut-off read from the data, not from the text of the source: active = growth inhibition above about 70%; inactive = the rest.

How the values were obtained:
[1] = NCI Yeast Anticancer Drug Screen. Data for the rad50 strain (AID 155);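 note: 0% = growth of vehicle-only cultures of the same strain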; conditions: S. cerevisiae rad50 strain growth inhibition; at 50.0 µM; stronger effect = higher value
How it was run: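 Readout: growth inhibition relative to vehicle-treated cultures. Compound exposure was carried out in a genetically defined yeast strain deficient in DNA damage repair.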

[2] = NCI Yeast Anticancer Drug Screen. Data for the mec2-1 strain (AID 157); conditions: S. cerevisiae mec2-1 strain, at 50.0 µM, stronger effect = higher value
How it was run: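 Compounds were applied to mec2-1 yeast cells. Their growth was then compared with that of vehicle-treated cultures to give growth inhibition.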

[3] = NCI Yeast Anticancer Drug Screen. Data for the sgs1 mgt1 strain (AID 161);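 note: 0% = growth of cultures given vehicle only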; conditions: S. cerevisiae sgs1 mgt1 strain, at 50.0 µM, stronger effect = higher value
How it was run: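 This yeast growth screen uses a strain with defined DNA-repair lesions; compound-treated growth is compared with vehicle-treated growth.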

[4] = NCI Yeast Anticancer Drug Screen. Data for the cln2 rad14 strain (AID 165);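 note: 0% = growth equal to vehicle treated cultures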; conditions: S. cerevisiae cln2 rad14 strain, at 50.0 µM, stronger effect = higher value
How it was run: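 Strain: cln2 rad14 yeast, altered in cell cycle control and DNA damage repair. Read-out: growth inhibition vs vehicle.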

[5] = NCI Yeast Anticancer Drug Screen. Data for the bub3 strain (AID 167); conditions: S. cerevisiae bub3 mutant strain, at 50.0 µM, stronger effect = higher value
How it was run: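 Readout: yeast growth inhibition, expressed relative to vehicle-only wells. The test organism is a mutant strain from a panel with lesions in DNA repair or checkpoint genes.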

[6] = NCI Yeast Anticancer Drug Screen. Data for the mlh1 rad18 strain (AID 175); conditions: S. cerevisiae mlh1 rad18 strain growth inhibition; at 50.0 µM; stronger effect = higher value
How it was run: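 A repair-deficient yeast strain is exposed to test compound, and growth is scored relative to vehicle-treated controls.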

Row | Compound | growth inhibition [1] | growth inhibition [2] | growth inhibition [3] | growth inhibition [4] | growth inhibition [5] | growth inhibition [6]
1 | CC(C)CC(NC(=O)COc1ccccc1Cl)C(=O)O (stereo unspecified) | -9.6% (inactive) and 5.05% (inactive) | 15.5% (inactive) and 14.3% (inactive) | 3.4% (inactive) and 6.9% (inactive) | -11.8% (inactive) and -9.2% (inactive) | 1.25% (inactive) and 7.15% (inactive) | -8.75% (inactive) and -13.3% (inactive)
2 | Nc1ncnc2c1nc(N1CCCCC1)n2C1OC(CO)C(O)C1O (stereo unspecified) | 27.9% (inactive) and -5.55% (inactive) | 12.2% (inactive) and -0.15% (inactive) | 9.9% (inactive) | -38% (inactive) and -43.2% (inactive) | 3.5% (inactive) and -5.1% (inactive) | 2.6% (inactive) and -7.85% (inactive)
3 | CC(=O)OC1CC2CCC1(C)C2(C)C (stereo unspecified) | 34.9% (inactive) and 30.8% (inactive) and -12.2% (inactive) | 26.9% (inactive) and 26.1% (inactive) and -20.2% (inactive) | 25.8% (inactive) and -34.8% (inactive) and -3.7% (inactive) | 19.9% (inactive) and 18.3% (inactive) and 5.2% (inactive) | 29.5% (inactive) and -30.4% (inactive) and 3.55% (inactive) | 4.85% (inactive) and -78.1% (inactive) and -14.2% (inactive)
4 | CN(C)CC1CC(=O)C(CN(C)C)CC1=O (stereo unspecified) | 7.35% (inactive) and -5.3% (inactive) | 1.85% (inactive) and -5.7% (inactive) | -10.1% (inactive) and -21.7% (inactive) | 4% (inactive) and -37.1% (inactive) | -7.45% (inactive) and -15.6% (inactive) | 18.6% (inactive) and -8.8% (inactive)
5 | CN(C)N=Nc1ccc(C(=O)O)cc1 | 27.6% (inactive) and 12.6% (inactive) | 22.1% (inactive) and -1.3% (inactive) | 28.6% (inactive) and 20.9% (inactive) | -0.05% (inactive) and -0.65% (inactive) | 16.9% (inactive) and -21.1% (inactive) | 26.6% (inactive) and 7.65% (inactive)
6 | OCC1OC(n2cnc3cncnc32)C(O)C1O (stereo unspecified) | 12.4% (inactive) and 3.3% (inactive) | -40% (inactive) and 24.9% (inactive) | 13.4% (inactive) and 23.4% (inactive) | 12.3% (inactive) and -35.8% (inactive) | -3.65% (inactive) and 22.6% (inactive) | 2.15% (inactive) and 29.9% (inactive)
7 | Cc1ccc(S/C=C/C(=O)O)cc1 | -3% (inactive) and 19.8% (inactive) | 18.5% (inactive) and -0.1% (inactive) | 16.1% (inactive) and 20.4% (inactive) | 7.7% (inactive) and 19.2% (inactive) | -0.1% (inactive) and -6.05% (inactive) | 20.6% (inactive) and 5.45% (inactive)
8 | COc1cc(-c2[o+]c3cc(O)cc(O)c3cc2O)cc(O)c1O | 28.6% (inactive) and 0.3% (inactive) | 17.6% (inactive) and -25.1% (inactive) | 23.1% (inactive) and 0.7% (inactive) | 12.5% (inactive) and -24.9% (inactive) | 19.6% (inactive) and 19.1% (inactive) | 30.2% (inactive) and 24.2% (inactive)
9 | O=[N+]([O-])c1ccc(N=Cc2ccc(Cl)cc2)cc1 | -0.2% (inactive) and 4.6% (inactive) | -6.05% (inactive) and 4.9% (inactive) | -23.2% (inactive) and -2.25% (inactive) | -0.2% (inactive) and -40.4% (inactive) | 5.85% (inactive) and 7.9% (inactive) | -4.15% (inactive) and -3.05% (inactive)
10 | Cc1cc(C#N)c(=S)n(C2OC(CO)C(O)C(O)C2O)c1C (stereo unspecified) | 7.4% (inactive) and 11.9% (inactive) | 9.25% (inactive) and 8.65% (inactive) | 14.2% (inactive) and 15.2% (inactive) | 7.25% (inactive) and -0.4% (inactive) | 7.8% (inactive) and 7.75% (inactive) | 24.6% (inactive) and 22.6% (inactive)
11 | NC(N)=N/N=C(/C=N/N=C(N)N)C(O)C(O)CO (stereo unspecified) | -11% (inactive) and -10.4% (inactive) | -1.95% (inactive) and -8.1% (inactive) | -7.6% (inactive) and 3.3% (inactive) | -39.3% (inactive) and -17.4% (inactive) | -18.1% (inactive) and -13.7% (inactive) | -20.4% (inactive) and -19.9% (inactive)
12 | Cc1ccc(S(=O)(=O)NC(CCC(=O)O)C(=O)O)cc1 (stereo unspecified) | -11.2% (inactive) and -4.6% (inactive) | -22.7% (inactive) and 7.2% (inactive) | 0.15% (inactive) and 0.2% (inactive) | -6.75% (inactive) and -12.2% (inactive) | 21.1% (inactive) and 6.9% (inactive) | -12.4% (inactive) and 9.75% (inactive)
13 | OC/C=C/c1ccccc1 | 5.7% (inactive) and 14.7% (inactive) | 6.7% (inactive) and -3.15% (inactive) | 12.1% (inactive) and -16.6% (inactive) | 10.1% (inactive) and -2.55% (inactive) | 2.65% (inactive) and 12.1% (inactive) | 14.7% (inactive) and -8.85% (inactive)
14 | OCC(O)C(O)C(O)c1cnn(-c2ccccc2)n1 (stereo unspecified) | 8.95% (inactive) and 4.85% (inactive) | -5.4% (inactive) and 1.9% (inactive) | -4.6% (inactive) and -4.7% (inactive) | 1.75% (inactive) and -3.7% (inactive) | -2.85% (inactive) and -8.2% (inactive) | 14.6% (inactive) and -0.05% (inactive)
15 | CCOC(=O)C(=O)Cc1cnc2ccccc2n1 | 1.95% (inactive) and 3.05% (inactive) | 7.55% (inactive) and -4.8% (inactive) | -18.8% (inactive) and -8.3% (inactive) | 3.6% (inactive) and 10.7% (inactive) | -1.2% (inactive) and 7.2% (inactive) | 16.2% (inactive) and -5.05% (inactive)
16 | CCC(C)C(N)C(=O)O (stereo unspecified) | -39.2% (inactive) and 2.9% (inactive) | -31.7% (inactive) and -21.1% (inactive) | -17.4% (inactive) and -2.15% (inactive) | -29.3% (inactive) and 5.4% (inactive) | -14.1% (inactive) and 4.05% (inactive) | -28.9% (inactive) and 5.5% (inactive)
17 | CCCc1ccc(OC2OC(COC(C)=O)C(OC(C)=O)C(OC(C)=O)C2OC(C)=O)cc1 (stereo unspecified) | -7% (inactive) and -12.6% (inactive) | -9.65% (inactive) and 2.4% (inactive) | -13.5% (inactive) and 9.65% (inactive) | -5.25% (inactive) and 3.95% (inactive) | -37% (inactive) and 5.1% (inactive) | -8.05% (inactive) and 4.1% (inactive)
18 | Cc1ccc(C(O)c2nnc(C(O)c3ccc(C)cc3)nn2)cc1 (stereo unspecified) | 11.2% (inactive) and 33.9% (inactive) | 11.6% (inactive) and 29% (inactive) | -3.55% (inactive) and 71% (active) | 9.45% (inactive) and 16.4% (inactive) | 18.9% (inactive) and 21.2% (inactive) | 18.8% (inactive) and 40.5% (inactive)
19 | OCC(O)C(O)C1OC(O)C(O)C(O)C1O (stereo unspecified) | 1.1% (inactive) and -15.8% (inactive) | 0.45% (inactive) and -15.2% (inactive) | 3.1% (inactive) and -4.25% (inactive) | -8.25% (inactive) and -17.1% (inactive) | 0.25% (inactive) and -1.65% (inactive) | 7.85% (inactive) and -7.65% (inactive)
20 | Cc1ccc(S(=O)(=O)NC(C(=O)O)C(C)C)cc1 (stereo unspecified) | 11.5% (inactive) and -39.5% (inactive) | 3.75% (inactive) and -12.9% (inactive) | -8.8% (inactive) and -51.1% (inactive) | -1.2% (inactive) and -20.2% (inactive) | 35% (inactive) and -16.2% (inactive) | 0.45% (inactive) and -18.9% (inactive)
21 | O=C(O)c1cccnc1 | 18.2% (inactive) and 13.2% (inactive) | 5.35% (inactive) and -7.8% (inactive) | -4.15% (inactive) and -10% (inactive) | 2.65% (inactive) and -2.6% (inactive) | 5.65% (inactive) and -0.1% (inactive) | 18.5% (inactive) and 16.7% (inactive)
